rCAG binder: binders of r(CAG) RNA repeats, primary screen, biochemical, fluorescence; r(CAG) RNA repeat, TO-PRO-1 dye displacement fluorescence; inhibition, % at 3 µM; 370,000 tested, 1.3% active; AID 651821, 2012;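 active means inhibition above the plate cutoff, the mean of all test compounds on that plate plus 3 SD, cut at about 35% in these data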;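 further: higher means more dye released from RNA so lower well fluorescence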
AHR activator: AHR activators, primary screen, cell-based, luminescence, luciferase reporter, human | Aryl hydrocarbon receptor (Homo sapiens), P35869 | AHR-responsive luciferase reporter cells | activation, % at 5 µM | 320,000 tested, 2.5% active | AID 2796, 2010; in the data active means activation above about 47%
ADAM10 inh: human ADAM10 inhibitors, primary screen, biochemical, QFRET, HTS; 370,000 tested, 0.62% active; inhibition, % at 7 µM; recombinant ADAM10, EDANS/DABCYL FRET peptide cleavage, 3 h;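 active means inhibition above a per-campaign cutoff equal to the mean of compounds falling between control-based bounds plus 3 SD, cut at about 20% in these data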
KLK7 zymogen act: proKLK7 zymogen activators, primary screen, biochemical, fluorescence intensity | Kallikrein-7 (Homo sapiens), P49862 | purified proKLK7, EDANS-DABCYL substrate fluorescence; 100% is mature enzyme control, 0% vehicle | activation, % at 7 µM | 370,000 tested, 0.9% active;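 active means activation above the mean of all tested compounds plus 3 SD, computed per campaign excluding outliers beyond control limits, cut at about 13% in these data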
Target sequence (P49862 whole entry, looked up): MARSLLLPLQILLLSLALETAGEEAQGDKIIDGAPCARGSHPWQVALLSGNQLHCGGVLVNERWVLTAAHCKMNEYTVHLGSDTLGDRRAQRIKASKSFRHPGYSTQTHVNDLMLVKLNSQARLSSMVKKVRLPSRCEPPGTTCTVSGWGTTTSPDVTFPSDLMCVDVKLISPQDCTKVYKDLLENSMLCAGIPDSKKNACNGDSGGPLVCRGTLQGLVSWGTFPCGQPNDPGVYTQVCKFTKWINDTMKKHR
GRIN3A LBD mod: binders of NR3A ligand-binding domain, primary screen, biophysical, differential scanning fluorimetry, uHTS | Glutamate receptor ionotropic, NMDA 3A (GRIN3A) ligand-binding domain | NR3A LBD differential scanning fluorimetry, Tm shift; 0% = protein alone, 100% = glycine-bound protein | Tm shift relative to glycine control, % at 25 µM | 340,000 tested, 2.5% active | AID 1259313, 2017;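 active means melting temperature shift of at least 10% of the positive control shift, at one fixed dose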
ADAM17 inh: ADAM17 inhibitors, primary screen, biochemical, QFRET; Disintegrin and metalloproteinase domain-containing protein 17 (Homo sapiens), P78536; recombinant ADAM17, EDANS/DABCYL FRET peptide cleavage; inhibition, % at 6.95 µM; 370,000 tested, 0.83% active; AID 720648, 2013;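 active means inhibition above the mean of compounds lying between control limits plus 3 SD, set per campaign, cut at about 8.5% in these data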
rCAG bind conf: small molecules binding CAG repeat RNA – biochemical, fluorescence, confirmation; shares compounds with rCAG binder; r(CAG) RNA repeat, TO-PRO-1 dye displacement fluorescence; inhibition, % at 3 µM; 4,300 tested, 70% active;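 active means inhibition above a per-plate cutoff, the mean inhibition of sample wells plus 3 SD, cut at about 35% in these data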;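 further: loss of TO-PRO-1 fluorescence as compound displaces dye from 1x1 AA loop RNA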
DNA CAG counter: displacement of TO-PRO-1 from CAG DNA duplex, counter-screen for rCAG RNA repeat binder project, biochemical, fluorescence, TO-PRO-1 dye, d(CAG) DNA oligo; shares compounds with rCAG binder; d(CAG) DNA oligo TO-PRO-1 dye displacement; inhibition, % at 3 µM; 4,300 tested, 94% active;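 active means inhibition above its plate's cutoff, the mean test-well inhibition plus 3 SD, cut at about 4.8% in these data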;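 further: hits displace the dye from DNA and so lower well fluorescence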
DNA CAG DR: inhibitors of DNA CAG/GTC TO-PRO-1 complex, dose response, counter-screen for rCAG RNA repeat binder project, biochemical, fluorescence, TO-PRO-1 dye. shares compounds with rCAG binder. DNA CAG/GTC duplex TO-PRO-1 dye displacement fluorescence. IC50, µM. 250 tested, 20% active. AID 686960, 2013; in the data active means IC50 below about 10 µM
Large screens that a line does not name were inactive (follow-up assays come after a bar, where shown). In the library only some 7% were active in any assay of this set; here they are far more common.

COc1cccc(-c2nc(NCc3ccccc3)c3ccccc3n2)c1O	rCAG binder 38 | rCAG bind conf inactive | DNA CAG counter 15
Cc1cccc(C)c1NC(=O)C(c1ccccc1)n1c(=O)c(-c2ccco2)nc2ccccc21 (stereo not given)	none (no result: AHR activator, GRIN3A LBD mod)
COc1cc(C2C(C#N)=C(N)N(c3ccc(F)cc3)C3=C2S(=O)(=O)CC3)ccc1O (stereo not given)	rCAG binder 38.5 | rCAG bind conf inactive | DNA CAG counter 9.0
NC(Cc1ccc(Cl)cc1)c1csc(NC(=O)Nc2ccccc2)n1 (stereo not given)	rCAG binder 37.8 (no result: AHR activator, GRIN3A LBD mod) | rCAG bind conf inactive | DNA CAG counter 10.8
O=C(NCc1ccco1)c1ccccc1NS(=O)(=O)c1ccc(Br)s1	rCAG binder 44.2 | rCAG bind conf 47.6 | DNA CAG counter 16.4
O=C(NCc1ccccn1)C1Nc2ccc(OC(F)(F)F)cc2C2C=CCC12 (stereo not given)	rCAG binder 37.1 | rCAG bind conf inactive | DNA CAG counter inactive
CCOc1ccccc1NC(=O)/C=C/C(N)=O	none
Cc1ccccc1OCCCC(=O)Nc1ccc(S(=O)(=O)Nc2onc(C)c2C)cc1	rCAG binder 52 | rCAG bind conf inactive | DNA CAG counter 9.4
Cc1c(C(=O)O)oc2ccc(S(=O)(=O)N(CC(C)C)CC(C)C)cc12	rCAG binder 46.0 | rCAG bind conf inactive | DNA CAG counter inactive
CC(C)[C@H](NC(=O)[C@H](C)NC(=O)OC(C)(C)C)C(=O)N1CCC2CCN(Cc3ccccc3)CC21 (stereo not given in full)	none (no result: AHR activator, GRIN3A LBD mod)
N#Cc1c(-c2ccccc2)nc(SCC(=O)N(c2ccccc2)c2ccccc2)[nH]c1=O	rCAG binder 73.2 | rCAG bind conf 82.1 | DNA CAG counter 40.9
COc1ccccc1/C=C1\SC(=S)N(C(C(=O)O)c2ccccc2)C1=O (stereo not given)	rCAG binder 67 | rCAG bind conf 67 | DNA CAG counter 27
O=C(O)c1cc(N/N=C/c2ccncc2)ccc1Cl	none
CC(/C=N/Nc1nc(C)cc(=O)[nH]1)=C\c1ccccc1	none
O=C(N/N=C\c1cn[nH]c1-c1ccccc1)c1ccc([N+](=O)[O-])cc1	none
COc1cc2c(c(OC3OC(CO)C(O)C(O)C3O)c1)C(=O)CC(c1ccc(O)cc1)O2 (stereo not given)	none (no result: AHR activator, GRIN3A LBD mod)
O=c1cc(-c2ccccc2)oc2cc(O)c(O)c(O)c12	rCAG binder 38 | rCAG bind conf inactive | DNA CAG counter 14
COC(=O)C1CCN(C2CN(Cc3ccccc3)S(=O)(=O)C2)CC1 (stereo not given)	none (no result: AHR activator, GRIN3A LBD mod)
CCCCNC(=O)c1ccc2nc(-c3ccco3)c(-c3ccco3)nc2c1	rCAG binder 62.3 | rCAG bind conf inactive | DNA CAG counter 5.8
O=C(O)/C=C\c1cn(-c2ccccc2)nc1-c1cc2ccccc2o1	rCAG binder 72 | rCAG bind conf 62 | DNA CAG counter 22
Clc1ccc(-c2nnc3n2N=C(c2ccc(-c4ccccc4)cc2)CS3)c(Cl)c1	none (no result: AHR activator, GRIN3A LBD mod)
Cc1c(CCC(=O)O)c(=O)oc2cc(OCc3ccccc3Br)ccc12	rCAG binder 56.3 | rCAG bind conf 43.4 | DNA CAG counter 8.8
CSc1ncc(Cl)c(C(=O)Nc2ccccc2Br)n1	none
Cn1c(=O)c(C#N)c(-c2ccc(F)cc2)c2cc(C(=O)c3cc(Cl)cc(Cl)c3O)cnc21	rCAG binder 75, GRIN3A LBD mod 12 | rCAG bind conf 83 | DNA CAG counter 41
COc1cccc(-c2csc(N3CCN(C(=S)NCC(C)C)CC3)n2)c1	none
COc1cccc(N/C=C/C(=O)c2ccc(C)cc2)c1	none
O=C(O)c1cc(-c2cc(C(=O)O)c3ccccc3n2)nc2ccccc12	none (no result: rCAG binder, ADAM10 inh, KLK7 zymogen act, GRIN3A LBD mod, ADAM17 inh)
COC(=O)[C@]12C[C@H](CC(=O)NCC34CC5CC(CC(C5)C3)C4)C(=O)N(CCC3=CCCCC3)C1=C[C@H](C1CCCC1)O[C@@H]2C	none (no result: AHR activator, GRIN3A LBD mod)
Cc1csc(NC(=O)c2cc(-c3ccco3)nc3ccccc23)n1	rCAG binder 43.8 | rCAG bind conf 46.3 | DNA CAG counter 19.6
COC(=O)C1=C(C)NC(=S)NC1c1ccc(Br)cc1 (stereo not given)	none (no result: AHR activator, GRIN3A LBD mod)
Cc1cccc(S(=O)(=O)Nc2nc3ccccc3nc2NCc2ccco2)c1	rCAG binder 44.0 | rCAG bind conf inactive | DNA CAG counter 7.3
COc1ccc(/C=C2/C(=O)N(c3nc4ccccc4s3)N=C2CSc2ccc(Cl)cc2)cc1	rCAG binder 71.0 | rCAG bind conf 71.8 | DNA CAG counter 51.5
Cc1oc2c(CN3CCOCC3)c(O)ccc2c(=O)c1-c1ccc(Br)cc1	none
COc1cc(/C=C/c2ccc3cccc(O)c3n2)c(Br)cc1O	rCAG binder 47.6 (no result: GRIN3A LBD mod) | rCAG bind conf 44.6 | DNA CAG counter 21.2
CCOC(=O)C(C)N1C(=O)S/C(=C\c2ccc(-c3ccccc3C(=O)O)o2)C1=O (stereo not given)	rCAG binder 37.2 | rCAG bind conf 40.2 | DNA CAG counter 11.8

Screening data from PubChem.
